# Assay outcomes as filed in PubChem BioAssay.
# Bcl-xL primary – inhibitors of human Bcl-xL; Q07817; GST-Bcl-xL / FITC-Bim BH3 peptide fluorescence polarization; inhibition, % at 10.9 µM; actives 0.7% (n = 320,000);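 active means inhibition above the mean of all tested compounds plus 3 SD, cutoff set per campaign, cut at about 30% in these data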;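 further: 0% = DMSO wells and 100% = unlabeled Bim-BH3 peptide competitor; inhibitors lower millipolarization by displacing the labeled peptide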
# Target sequence (Q07817 whole entry, looked up): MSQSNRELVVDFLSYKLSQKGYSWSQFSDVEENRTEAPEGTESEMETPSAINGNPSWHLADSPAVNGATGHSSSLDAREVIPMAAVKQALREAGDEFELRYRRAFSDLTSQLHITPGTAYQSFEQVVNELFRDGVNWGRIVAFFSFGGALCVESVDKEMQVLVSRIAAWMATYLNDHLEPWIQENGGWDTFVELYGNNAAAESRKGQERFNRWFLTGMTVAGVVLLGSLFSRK
# IDE act – IDE (human) activation, cell-based; P14735; HEK cells, FAbeta-B cleavage, fluorescence polarization; 0% vehicle, 100% cell-free pure enzyme wells; activation, % at 5.96 µM; actives 0.073% (n = 340,000);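 active means activation above the mean of all tested compounds plus 3 SD, set per screening campaign, cut at about 17% in these data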
# MEX-5 binding – C. elegans MEX-5 TCR-2 RNA binding activity; Q9XUB2; MEX-5/FITC-TCR2 RNA binding, fluorescence polarization; hits give low values; activity score (negative = inhibition of binding), % at 10 µM; actives 0.38% (n = 300,000); AID 1832;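 active means inhibition past about -25% in most replicates, and total fluorescence under double the plate's negative control median, limit read from the data; inconclusive means replicates evenly split on the limit, or fluorescence at least double controls; inactive means too little inhibition in most replicates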;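 further: 0% = DMSO and -100% = 5 µM competing unlabeled TCR2 RNA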
# GLD-1 TGE inh – GLD-1-TGE RNA interaction inhibition (C. elegans); Q17339; purified GLD-1 + fluorescein TGE RNA, fluorescence polarization; actives 0.44% (n = 320,000); AID 2280; inhibition, % at 5.96 µM;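 active means percent inhibition above a per-plate cutoff, the plate mean of test compounds plus 3 SD, cut at about 30% in these data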;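 further: 0% = DMSO wells with GLD-1 and probe and 100% = wells lacking GLD-1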
# IDE inh – inhibitors of human insulin-degrading enzyme in cells. P14735. HEK cells, FAbetaB cleavage, fluorescence polarization. inhibition, % at 5.59 µM. actives 0.41% (n = 320,000). AID 434962;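 active means percent inhibition above the average of all tested compounds plus 3 SD, set per screening campaign, cut at about 16% in these data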;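 further: IDE supplied by intact live HEK cells; FP after avidin binding of uncleaved biotin substrate so inhibition keeps polarization high; 0% = DMSO wells and 100% = 60 µM reference IDE inhibitor Ii1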
# MCL1 BIM primary – disrupts human MCL1 binding to BIM-BH3 peptide; inhibition, % at 10.9 µM; AID 2057; GST-MCL1 / FITC-Bim-BH3 fluorescence polarization; actives 0.68% (n = 320,000); Q07820;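 active means inhibition above the mean inhibition of all tested compounds plus 3 SD, set per campaign, cut at about 40% in these data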;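 further: 0% = DMSO wells and 100% = unlabeled Bim-BH3 peptide control; higher means more loss of mP so more displacement of Bim peptide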
# Target sequence (Q07820 whole entry, looked up): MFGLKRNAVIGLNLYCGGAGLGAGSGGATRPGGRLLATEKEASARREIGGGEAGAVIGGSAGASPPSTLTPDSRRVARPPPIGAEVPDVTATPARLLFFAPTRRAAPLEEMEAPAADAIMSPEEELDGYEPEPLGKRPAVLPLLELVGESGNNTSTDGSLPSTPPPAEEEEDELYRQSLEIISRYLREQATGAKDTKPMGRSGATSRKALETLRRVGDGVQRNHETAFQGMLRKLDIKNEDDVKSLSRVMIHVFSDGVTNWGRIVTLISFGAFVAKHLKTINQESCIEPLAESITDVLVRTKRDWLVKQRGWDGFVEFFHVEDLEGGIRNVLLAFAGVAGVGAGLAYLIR
# BCLXL inh confirm – counter-screen for MCL1 inhibitors: confirmation of human Bcl-xL inhibitors; shares compounds with MCL1 BIM primary; GST-Bcl-xL / FITC-Bim BH3 peptide FP binding; inhibition, % at 10.9 µM; actives 54% (n = 1,700);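 active means inhibition above a cutoff equal to the mean inhibition of all tested compounds plus 3 SD, cut at about 30% in these data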;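 further: 0% = DMSO wells and 100% = unlabeled Bim BH3 control peptide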
# MCL1 BIM confirm – MCL1-BIM-BH3 interaction inhibition, confirmation | GST-MCL1 / FITC-Bim-BH3 fluorescence polarization | inhibition, % at 10.9 µM | shares compounds with MCL1 BIM primary | actives 61% (n = 1,700) | AID 2168;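 active means inhibition above the average of all tested compounds plus 3 SD, cut at about 40% in these data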;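 further: 0% = DMSO wells and 100% = unlabeled Bim-BH3 control peptide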
# An asterisk follows results filed as active; ? = inconclusive; nt = no result shown; + = active, no number. Most compounds without a hit are left out; they make up all but 1.5% or so of the library.
SMILES,Bcl-xL primary,IDE act,MEX-5 binding,GLD-1 TGE inh,IDE inh,MCL1 BIM primary,BCLXL inh confirm,MCL1 BIM confirm
CCN1/C(=C\C=C2\C(=O)N(C)C(=S)N2C)Sc2ccccc21,-20,2,2,-5,0,-28,nt,nt
Cc1ccc(-n2ncc3c2CCCC3NC(=O)CCc2cnccn2)cc1C (stereo not given),12,4,3,-3,3,2,nt,nt
Cc1nn(-c2ccccc2)c2c1C(c1ccc(O)c(O)c1)N1C(=N2)C(Nc2ccccc2)=Nc2ccccc21 (stereo not given),64*,-2,-1,95*,-2,70*,18,19
O=C(CSc1nnc2ccccn12)NNC(=O)c1cccc(Cl)c1,nt,8,nt,5,4,nt,nt,nt
COc1ccc2[nH]c(C(=O)Nc3ncc(C)cc3Br)cc2c1,14,3,0,8,0,52*,4,1
CCOC(=O)C1=C(O)/C(=C\c2cc(C)n(-c3ccccc3F)c2C)N=C1C,48*,-4,-3,29,1,37,nt,nt
COC(=O)C1=C(C(=O)OC)C(c2ccccc2O)c2sc(=O)[nH]c2S1 (stereo not given),33*,5,nt,3,4,54*,22,54*
Cc1cc(NC(=O)Cc2cccs2)no1,10,0,nt,-12,-4,62*,19,69*
CCCC1=NN2C(=N)/C(=C\c3ccc(SCc4ccco4)o3)C(=O)N=C2S1,70*,-35,-16,24,18*,80*,7,26
CC1(C)CC(=O)C(C=Nc2cccnc2/N=C/C2=C(O)CC(C)(C)CC2=O)=C(O)C1,58*,-6,-5,118*,1,63*,8,2
CNc1ccc2nnc(C(F)(F)C(F)(F)C(F)(F)F)n2n1,-1,0,0,-1,5,6,nt,nt
Fc1ccccc1Cc1noc(CN2CCN(c3ccc(Cl)cn3)CC2)n1,6,-2,-4,8,2,4,nt,nt
CSc1nc(N(C)CCO)c2sc3nc(-c4ccco4)c4c(c3c2n1)CCC4,17,-2,-3,2,6,75*,36*,76*
CCCc1cc(C(=O)OCC(=O)N(CCC)c2c(N)n(Cc3ccccc3)c(=O)[nH]c2=O)sc1C,-5,1,2,-5,0,-3,nt,nt
O=c1cc(CSc2nnc3ccccn23)c2c(ccc3ccccc32)o1,76*,3,-1,66*,6,88*,-8,16
O=C(C1=C(O)C(=O)N(CCc2ccccc2)C1c1ccncc1)c1cc2ccccc2o1 (stereo not given),7,5,1,6,4,5,nt,nt
O=C(NN1C(=O)/C(=C/c2ccc(O)c([N+](=O)[O-])c2)SC1=S)c1ccccc1Cl,-20,-1,-18,-35,4,-32,nt,nt
CCOC(=O)C1=C(O)/C(=C/c2cn(CC(=O)NCC3CCCO3)c3ccccc23)SC1=Nc1ccc(C)cc1 (stereo not given),81*,9,nt,-28,3,77*,109*,109*
Cc1ncc([N+](=O)[O-])n1CC(=O)Nc1ccc(F)cc1,-1,4,1,2,-2,-1,nt,nt
CCc1cc2c(=O)c(-c3nc4ccccc4n3C)c(C)oc2c(CN(CC)CC)c1O,-2,-1,1,7,1,-3,nt,nt
CC1(C)N=C(N)N=C(N)N1c1ccc(Oc2ccc(Cl)cc2)c(Cl)c1,5,0,-1,-4,0,7,nt,nt
COc1ccc(CNC(=O)C2CCN(c3cc(C(=O)Nc4cccc(OC)c4)ccn3)CC2)cc1,4,2,-4,3,-6,5,nt,nt
c1ccc(N2CCN(c3nc4ccccc4n4nnnc34)CC2)cc1,51*,-3,5,12,6,59*,38*,38
CCCC1OC23CCCCC2C(C#N)(C(=N)O3)C1(C#N)C#N (stereo not given),55*,4,0,55*,7,56*,17,16
COc1cccc(NC(=O)CSc2nnc(-c3ccco3)c(-c3ccco3)n2)c1,27,-2,-2,11,3,49*,35*,64*
SMILES,Bcl-xL primary,IDE act,MEX-5 binding,GLD-1 TGE inh,IDE inh,MCL1 BIM primary,BCLXL inh confirm,MCL1 BIM confirm
COCCNC(=O)C(C(=O)c1ccc(F)cc1)n1cc(C)ccc1=O (stereo not given),8,3,-1,-2,2,2,nt,nt
CCOc1ccc2c(c1)C(C)=CC(C)(C)N2C(=O)Nc1ccccc1F,13,2,-6,9,-1,9,nt,nt
Cc1c(Cl)cnc(NC(=O)COC(=O)[C@H](C)NC(=O)c2ccccc2)c1Cl,32*,2,nt,16,-2,46*,nt,nt
Fc1ccc(Oc2ccnc(Cl)n2)c(Cl)c1,-4,nt,-1,1,0,-1,nt,nt
CC(C)C(C(=O)O)N1C(=O)/C(=C/C=C/c2ccco2)SC1=S (stereo not given),71*,2,-35*,6,0,95*,32*,37
Cc1ccc(-n2nnnc2SCC(=O)Nc2ncc(Cc3ccccc3Cl)s2)cc1,-5,0,3,-10,0,-7,nt,nt
Cc1ccc(S(=O)(=O)/N=C2/NC(=O)/C(=C\c3cc(Br)cc(Br)c3O)S2)cc1,nt,-135,nt,nt,nt,nt,nt,nt
O=C1NC(=O)c2cc(Br)cc3cccc1c23,7,5,1,-3,2,8,nt,nt
O=C(CCCN1C(=O)/C(=C\c2ccco2)SC1=S)Nc1ccc(O)cc1C(=O)O,39*,3,-17,0,9,71*,51*,77*
CC(C)c1cc(Nc2cccc(O)c2)cc(C(C)C)c1O,140*,nt,-1,148*,-8,146*,18,15
N#CC12COC3(CCCCC3C1(C#N)C#N)OC2=N (stereo not given),63*,-2,-6,74*,8,72*,21,12
CCOc1ccc2nc(SCC(=O)N3c4ccccc4Sc4ccccc43)c(C#N)cc2c1,55*,0,0,48*,8,1,nt,nt
